High-throughput results as filed in PubChem BioAssay.
Sampled rows, rich in hits. Any-hit rate of the full collection: about 1.4%.
PV pol inh = poliovirus RNA polymerase inhibition | P03300 | poliovirus polymerase elongation, fluorescence polarization; hits give low values | % elongation, % (compound at 16.7 µg/mL) | actives 0.66% (n = 150,000) | AID 588519; in the data active = % elongation below about 90%
MenB inh = inhibitors of Mycobacterium tuberculosis MenB enzyme; P9WNP5; MenB enzyme assay, absorbance read-out; inhibition, % (no concentration beside the values); actives 0.43% (n = 100,000); AID 540299; in the data active = inhibition above about 21%, passing the limit was not always enough
AID504770 = E. coli YBA685 growth inhibition, screen for V. cholerae RctB inhibitors | E. coli YBA685 rctB-dependent plasmid, OD600 growth, 3 h; hits give low values | actives 0.27% (n = 130,000) | AID 504770 | z-score (no concentration beside the values); in the data active = z-score below about -2, passing the limit was not always enough
MbtI inh = MbtI salicylate synthase inhibition; P9WFX0; purified MbtI enzyme, fluorescence intensity read-out; inhibition, % (test concentration not listed); actives 0.89% (n = 100,000); in the data active = inhibition mostly above about 56%, no sharp cut-off; inactive = mostly below about 77%
Target sequence (P9WFX0 whole entry, looked up): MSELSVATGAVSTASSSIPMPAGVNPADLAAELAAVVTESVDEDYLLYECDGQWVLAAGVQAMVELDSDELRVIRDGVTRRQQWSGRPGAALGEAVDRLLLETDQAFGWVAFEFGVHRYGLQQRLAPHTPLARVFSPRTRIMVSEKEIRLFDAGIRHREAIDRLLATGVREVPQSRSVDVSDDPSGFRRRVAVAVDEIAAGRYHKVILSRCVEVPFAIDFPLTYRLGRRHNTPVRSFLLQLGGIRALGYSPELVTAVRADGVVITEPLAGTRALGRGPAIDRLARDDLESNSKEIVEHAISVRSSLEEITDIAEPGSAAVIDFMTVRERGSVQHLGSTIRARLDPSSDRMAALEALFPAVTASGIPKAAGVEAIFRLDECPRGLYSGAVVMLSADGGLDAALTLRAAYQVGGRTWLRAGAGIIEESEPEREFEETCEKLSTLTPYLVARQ
Starred values were filed as active, the others as inactive; . = not tested or not shown; ! = not confirmed by another sample.

SMILES	PV pol inh	MenB inh	AID504770	MbtI inh
[O-]c1n[n+](-c2ccccc2)no1	96	-1	-3*	.
O=c1[nH]nc(SCc2cn3ccccc3n2)c(=O)[nH]1	32*	-11	-2.5	54
COc1ccc(-c2noc(N3CCC(C(=O)N4CCN(c5ccccc5)CC4)CC3)n2)cc1	102	5	0.3	-24
OCCC12CC3CC(CC(C3)C1)C2	105	-16	-0.6	6
Cc1ccc(-n2nnnc2SCc2nc3sc4c(c3c(=O)[nH]2)CCCC4)c(C)c1	132	-1	0	38
CN1CCN(C(c2ccccn2)c2c(-c3ccccc3)n(O)c3ccccc23)CC1 (centres undefined)	88*	-9	-0.15	22
CCN1CCN(c2ncc3c(n2)CCN(Cc2cc(F)cc(F)c2)C3)CC1	86*	.	.	.
O=C(Cc1nc2ccccc2[nH]1)c1cccs1	22*	.	-1.7	5
N#Cc1ccc(C(=O)N2CCCSC2=NCCc2ccccc2)cc1	99	6	-0.2	3
CCc1ccc(OCc2n[nH]c(=S)n2CC(C)C)cc1	106	-54	0.25	37
CCCNS(=O)(=O)c1cc2c3c(c1)c(C)cc(=O)n3CCC2	100	-16	0.15	39
CCOc1ccc(NC(=S)NCCCn2ccnc2)cc1	101	-2	1.3	11
CC(C)CNc1n[nH]c(=S)s1	99	-33	-0.1	96*
Cc1ccc(CNC(=O)CN2NS(=O)(=O)c3ccccc3C2=O)cc1	100	-8	-0.1	91*
Cc1ccc(C)n1-c1ccc(C(=O)N2CCC(=O)CC2)cc1	99	-68	-0.15	-11
O=c1c(CCc2ccccc2)nnc2c3ccccc3ncn12	100	6	-0.4	14
Cc1cc(NCCCN2CCCC2=O)n2c(nc3ccccc32)c1C#N	104	37*	1.1	70
CC1c2cccc(O)c2CC2=C(O)C3(O)C(O)=C(C(N)=O)C(=O)C(N(C)C)C3C(O)C21 (centres undefined)	92	-78	-4.1*	.
Nc1sc(=S)nc2ccccc12	97	-99	-0.35	52*
N#Cc1ccc(-c2cccnc2)n(CC(=O)N2CCOCC2)c1=O	101	42*	1.1	27
COc1ccc(NC(=O)CN(c2ccc(C)cc2)S(=O)(=O)c2cccs2)cc1OC	103	.	.	.
COc1ccc(-c2cc3nc4c(c(N5CC(C)CC(C)C5)n3n2)CCC4)cc1 (centres undefined)	102	-11	1.4	6
O=C(Cc1ccccc1)Nc1ccc(-c2cn3ccsc3n2)cc1	106	-37	0.15	22
O=C1CCCC(O)=C1N=Nc1ccccc1C(=O)O	97	-463	0.6	18
COc1ccc(/C=N/NC(=S)Nc2c(C)n(C)n(-c3ccccc3)c2=O)cc1OC	100	-12	0.65	27
SMILES	PV pol inh	MenB inh	AID504770	MbtI inh
CCS(=O)c1ccccc1C(=O)NCc1ccc(F)cc1 (centres undefined)	99	4	0	86*
N#Cc1c(N)sn(-c2ccccc2)c1=S	79*	-5	-0.35	94*
CN(Cc1ccc(Cl)c(Cl)c1)Cn1nnc2ccccc2c1=O	108	0	-1.1	30
COc1cc(C(=O)OCc2nnc(-c3ccc(Cl)cc3)o2)cc(CN2C(=O)c3ccccc3C2=O)c1OC	103	-24	-0.05	-2
N#CC1=C(S)NC(=O)C(C#N)C12CCCCC2 (centres undefined)	104	-30	-0.35	91*
COc1ccc2c(c1)Cc1sc(NC(=O)c3ccc(Cl)cc3)nc1-2	88*	.	.	.
O=C(Cc1ccc(Cl)cc1)Nc1ccc2nn(-c3ccccc3)nc2c1	107	.	.	.
O=C1C=C2N(c3ccccc3)CCOC2(O)c2ccccc21 (centres undefined)	37*	-48	-1.6	.
O=C1C=CC(=O)C(C2=C3C(=O)N(Cc4ccccc4)CC(=O)N3CCC2)=C1	102	14	-0.55	100*
CCCC(=O)c1ccc2[s+]c3ccccc3[n+](CCCN(C)C)c2c1	89*	-38	-0.6	.
CN(C)CCCNCc1ccco1	103	-22	-0.55	-2
O=c1[nH]c(NCCO)nc2ccccc12	105	-13	-1.8	91
CCN(CC)C(=O)NC1CCCCCC1	100	-13	-0.8	-12
C=C1OC(=O)OC1(C)CCc1ccccc1 (centres undefined)	.	.	-0.1	-11
CC(=NCc1cccnc1)c1c(C)[nH]n(-c2nc3ccccc3s2)c1=O	98	34*	-0.15	8
COc1cccc(-c2csc(-c3c(N)c(C(=O)c4ccc5c(c4)OCO5)n4ccccc34)n2)c1	76*	.	.	.
C=CCNC(=O)c1cc(-c2ccc(OC)cc2)on1	101	-9	-0.2	-11
CCN1CCCC1CNCc1ccccn1 (centres undefined)	102	-79	1.8	2
Cc1cc(C)c(NC(=O)c2oc3c(c2C)-c2[nH]ncc2CC3)c(C)c1	108	.	.	.
COc1cccc(CSc2nc3ccncc3n2CC(=O)Nc2ccc(N(C)C)cc2)c1	100	2	0.1	-3
Nc1cccc(Cl)c1O	101	-7	-0.15	57*
CC(=O)Nc1ccc(Cl)c(NC(=O)c2ncoc2-c2cccc(C)c2)c1	102	-6	-0.35	4
CCOc1ccc(NC(=O)c2c(NC(=O)c3ccncc3)sc3c2CCC(C(C)(C)C)C3)cc1 (centres undefined)	83*	.	.	.
O=C(/C=C/c1ccccc1)Nc1nnc(-c2ccc3c(c2)CCCC3)o1	98	-27	-0.1	-1
CNC(=O)NC(=O)CN1C(=O)c2ccccc2C1=O	109	-4	0.55	-2
SMILES	PV pol inh	MenB inh	AID504770	MbtI inh
Cc1cc(C)nc(NNC(=S)NCc2ccc3c(c2)OCO3)n1	98	-16	-0.5	75*
CC(C)(C)OC(=O)NN=C1CCCC1	102	-2	-1.1	-14
CCN1C(=O)C2CC(C)=C(C)CC2C1=O (centres undefined)	97	-9	-0.8	-3
O=S1(=O)CCN(Cc2cccc(C(F)(F)F)c2)CC1	.	.	-2.7*	.
Nc1nc(CN2CCCCC2)cs1	101	39*	-0.75	-12
Fc1ccc(/C=N/c2nnc3nc[nH]n23)cc1	88*	-4	-0.7	.
CNC1(C#N)CCC(C)CC1 (centres undefined)	103	-41	-2.3*	-9
CCn1c(-c2ccc3c(c2)OCCO3)cnc1SC(C)C(=O)NC(N)=O (centres undefined)	98	-18	-0.8	-5
COC(=O)c1c(-c2cccs2)csc1NC(=O)COc1ccc(C(C)(C)C)cc1	80*	.	.	.
O=C1Cc2ccccc2C(=O)N1Cc1ccco1	76*	.	0.65	-7
CCCCS(=O)(=O)Nc1ccc(C)cn1	83*	0	0.55	101
CCS(=O)(=O)n1nc(-c2ccco2)nc1SC	96	-14	0.65	82*
C=CCNC(=O)c1cc(-c2ccccc2)on1	100	34*	-0.1	8
COC(=O)c1c(NC(=S)Nn2cnnc2)sc2c1CCC(C)C2 (centres undefined)	99	-15	-0.2	85*
Cc1ccc(CC(C#N)Sc2nnc(C)n2Cc2ccccc2)cc1 (centres undefined)	107	-6	0.2	-2
CC(=O)Nc1cccc(N2C(=O)C=CC2=O)c1	105	-58	0.35	96*
O=c1cc(CSc2ccccc2)nc2sccn12	100	-4	-1.7	11
c1ccc(OCc2nn[nH]n2)cc1	99	-8	-0.2	-3
